From PubChem BioAssay (NCI)
About 83,000 compounds went through this panel and 20% of them were active in at least one assay; those are over-represented in the sample as a whole.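 Percent growth is the endpoint: 0 to 100 indicates growth inhibition (40 means 60% inhibition), 0 means no net growth, and negative values indicate cell death.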 A number with no mark means an inactive call. Activity calls are given as the source filed them.

Test system: M14 melanoma
Test: NCI-60 one-dose screen, 48 h (100 = growth as untreated, 0 = no growth, -100 = all killed)
Details: 10 µM unless noted
Protocol: Growth inhibition of the M14 human tumor cell line is measured as a screen for anti-cancer activity. Cells are grown in 96 well plates and exposed to the test compound for 48 hours. Compounds are tested at a single concentration, which is 10^-5 M for most compounds. The reported endpoint is percent growth (GI% or GIPRCNT), where numbers from 0 - 100% represent growth inhibition, and numbers from -100% - 0 represent cell death. For example, a value of 40 represents 60% growth inhibition. A value of 0 means no net growth occurred over the course of the experiment. A value of -40 indicates 40% of cells at the beginning of the experiment died by the end of the experiment. A value of -100 means all cells are dead at the end of the experiment.
NCI-60 Human Tumor Cell Lines Screen was performed using the standard one-dose NCI protocol, which is described in more detail at https://dtp.cancer.gov/discovery_development/nci-60/default.htm.
Compounds with GIPRCNT values below 10 were considered active. Activity score was based on GIPRCNT using the following formula: […]
Score is 0 for GIPRCNT values of 100 or above, 50 for GIPRCNT values of 0, and 100 for GIPRCNT values of -100.

Row | Compound | growth
1 | COc1ccc(Cn2cc3c(c2)-c2oncc2CC3)cc1OC | 4.9% (active)
2 | CCOc1ccc2nc3ccc(Cl)cc3nc2c1 | -100% (active)
3 | CN1CCN(Cc2ccc(NC(=O)c3cncc(C#Cc4c(N)ncc5ccc(F)cc45)c3)cc2C(F)(F)F)CC1 | -73.7% (active)
4 | COC(=O)/C=C/c1cc(O)c2oc(-c3ccc(O)c(O)c3)c(C(=O)OC)c2c1 | 21%
5 | O=C(N/N=C\c1ccc(-c2ccc(Br)cc2)o1)c1cc2oc(-c3cccc(C(F)(F)F)c3)cc2[nH]1 | 117%
6 | CN1CCN(Cc2ccc(NC(=O)c3ccc(C#Cc4c(N)ncc5ccc(F)cc45)cc3)cc2C(F)(F)F)CC1 | -89.2% (active)
7 | CC/C(=N\Nc1nc2ccccc2n1C)c1ccccn1 | -19% (active)
8 | c1cc[c]([Bi]([c]2ccccc2)[c]2ccccc2)cc1 | 94%
9 | COc1ccc(-c2nc(SCC(C)C)nc(Nc3ccccc3)c2C#N)cc1 | 95.8%
10 | COc1ccc(/C=C/C(=O)/C=C/c2cc3ccccc3[nH]c2=O)cc1 | 72.9%
11 | Cc1cc(CSc2ccc(Cl)cc2)ccc1N | 101%
12 | CCNc1nnc(COc2ccc(CNC(=O)CCCC/C=C/C(C)C)cc2OC)o1 | 102%
13 | COc1ccc2c(c1)/C(=C1/S/C(=N/c3nnc(C)s3)NC1=O)C(=O)N2Cc1ccc(Br)cc1 | 37%
14 | Cc1ncc(C(=O)Nc2ccc(CN3CCN(C)CC3)c(C(F)(F)F)c2)cc1C#Cc1cnc(NC2CC2)c2ncccc12 | -89.8% (active)
15 | C/C=C(/C)C(=O)OC1C=C(CO)C(=O)C(OC(=O)/C(C)=C\C)C1C(C)C (stereo not given) | -84.7% (active)
16 | O=C1CSC(c2ccccc2Cl)N1c1nnc(-c2ccncc2)o1 (stereo not given) | 96.8%
17 | C[n+]1c2ccccc2c(Nc2ccc(NS(=O)(=O)CCCCN=C(N)N)cc2)c2ccc(N)cc21 | 53.2%
18 | CC(C)CCCCCOC(=O)c1ccccc1SSc1ccccc1C(=O)OCCCCCC(C)C | 104%
19 | Oc1ccccc1\C=N/N=C/C=C/c1ccccc1 | 95.8%
20 | CC1=C(C)C(=O)C(C(C)C2=C(C)C(=O)C(C)=C(C)C2=O)=C(C)C1=O | 108%

Row | Compound | growth
21 | C=CCNC(=S)NNc1ccc([N+](=O)[O-])cn1 | 96%
22 | CSc1nc(N)n2nccc2n1 | 101%
23 | O=C(Nc1cccc(Cn2c(=O)[nH]c3ccc(Oc4ncccn4)cc3c2=O)c1)c1ccc(Cl)cc1 | 57.8%
24 | O=C(Nc1cccc(Cn2c(=O)[nH]c3ccc(Oc4ncccn4)cc3c2=O)c1)c1cccc(F)c1 | 78.6%
25 | CCCC(=O)Nc1ccccc1C(=O)O | 98.6%
26 | CC[N+](C)(C)N | 107%
27 | Nc1ccc(N=Nc2ccccc2)c2cc(S(=O)(=O)O)ccc12 | 103%
28 | COc1cc(Cn2ccc3c2-c2oncc2CC3)cc(OC)c1 | 12.7%
29 | CCCCS(=O)(=O)c1cc(Nc2ccc(O)c3c2C(=O)c2ccccc2C3=O)ccc1C | 21%
30 | Cc1ccc(S(=O)(=O)N/N=C2\CC3CCC2C3)cc1 (stereo not given) | 104%
31 | COc1cc(NC(=O)CSc2nc3ccc(Cl)cc3c(=O)n2-c2ccc(F)cc2)cc(OC)c1OC | 84.8%
32 | COc1cc2cn3c4ccc(O)cc4[nH]c(=O)c3c2cc1OC | 3.61% (active)
33 | Clc1ccc(N/N=C(\c2ccccc2)c2ccccn2)nc1 | -6.53% (active)
34 | O=C(O)c1ccc(Br)nc1 | 101%
35 | BrCCCOc1ccc(Oc2ccc(OCCCBr)cc2)cc1 | 102%
36 | Cc1sc(NC(=O)c2ccc(C(C)(C)C)cc2)c(C(=O)O)c1C | 107%
37 | CCCCCCNC(=O)Oc1ccc(/C(=C(/C)Cc2ccc(OC)cc2)c2ccc(OCCN(C)C)cc2)cc1 | -53.9% (active)
38 | CC(C)(C)c1ccc([I+]c2ccc(C(C)(C)C)cc2)cc1 | 2.73% (active)
39 | C/C=C(/C)C(=O)OC1C=C(CO)C(=O)C(OC(=O)C(C)(O)C(C)Cl)C1C(C)C (stereo not given) | -56.4% (active)
40 | C=C1CCC2C3(C)COC(c4ccccc4)OC3CCC2(C)C1C/C=C1/C(=O)OCC1O (stereo not given) | 80.6%
